ELG1 genotox: induces genotoxicity in HEK293T cells with luciferase-tagged ELG1 | HEK293T ELG1-luciferase reporter, luminescence, 16 h | Potency, µM (titrated, usually from 46 µM), for the others: at the top dose activity change, positive = activation, hits mostly activators | 330,000 compounds, 1.3% hits | AID 504466; further: % of control where 0% means no effect; nearly all actives have a fitted effect of over 60% in size
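Quantitative HTS format in 1536-well plates. HEK293T ELG1-luciferase reporter cells receive test compound and are incubated 16 hr at 37 °C, 5% CO2; ONE-Glo added, 30 min room temperature, then luminescence read.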
SMN2 splice up: enhancers of SMN2 splice variant expression | Potency, µM (doses to about 46.1 µM), for inactives: at the highest dose activity change, positive = activation, most hits filed as activators | 210,000 compounds, 2.8% hits | HEK293 SMN2-luciferase splicing reporter, luminescence, 30-36 h; further: % of control where 0% means no effect; nearly all actives have a fitted effect of over 55% in size
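HEK293 cells carry an SMN2 minigene-luciferase reporter in which exon 7 inclusion puts luciferase in frame. Cells were seeded at 2000 cells/well, attached for 10-12 hours, then exposed to compounds for 30-36 hours at 37C before ONE-Glo luminescence.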
FLuc modulator: inhibits or activates purified firefly luciferase, miR-21 counter-screen | 360,000 compounds, 6.9% hits | purified FLuc, Km substrates, luminescence inhibition | Potency, µM (top dose mostly 57.5 µM), for inactives: top-dose activity change, negative = inhibition, most hits filed as inhibitors | P08659;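 further: plate controls were vehicle for no effect and reference inhibitor for full effect; nearly all actives have a fitted effect of over 55% in size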
Target sequence (P08659 whole entry, looked up): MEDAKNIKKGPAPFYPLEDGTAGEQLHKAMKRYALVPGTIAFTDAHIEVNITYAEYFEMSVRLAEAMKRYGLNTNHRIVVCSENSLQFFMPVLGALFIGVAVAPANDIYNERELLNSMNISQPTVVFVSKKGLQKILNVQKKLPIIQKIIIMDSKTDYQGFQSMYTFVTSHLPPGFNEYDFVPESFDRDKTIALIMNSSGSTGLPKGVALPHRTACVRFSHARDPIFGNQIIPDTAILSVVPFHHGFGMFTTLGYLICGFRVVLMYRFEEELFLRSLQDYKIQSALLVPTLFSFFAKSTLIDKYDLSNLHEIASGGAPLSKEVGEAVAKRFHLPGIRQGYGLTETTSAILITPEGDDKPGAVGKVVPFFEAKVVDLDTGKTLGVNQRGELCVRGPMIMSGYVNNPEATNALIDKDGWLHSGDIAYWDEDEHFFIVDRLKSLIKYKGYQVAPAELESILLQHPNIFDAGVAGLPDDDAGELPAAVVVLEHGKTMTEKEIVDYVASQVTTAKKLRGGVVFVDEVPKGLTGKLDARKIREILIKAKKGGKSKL
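Purified P. pyralis luciferase (10nM final) with 10uM D-luciferin and 10uM ATP (Km levels) in 50mM Tris acetate pH 7.5, 10mM Mg acetate, 0.01% Tween-20, 0.05% BSA; qHTS 6-point titration, ~60 µM downward; luminescence read.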
Rab9 promoter act: Rab9 promoter activation; Huh7 Rab9 promoter-luciferase reporter, luminescence, 24 h; Potency, µM (doses to about 9.22 µM), inactives show at the highest dose activation, negative = inhibition, actives largely listed as activators; 320,000 compounds, 2.8% hits; further: % of control where 0% means no effect; nearly all actives have a fitted effect of over 60% in size
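Measured in stably transfected Huh7 cells bearing a Rab9 promoter–luciferase construct: 24 h compound treatment at 37 °C, followed by luminescence detection.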
p53 reactivation: mutant p53 re-activation in reporter cells; 320,000 compounds, 0.063% hits; Potency, µM (doses to about 92.2 µM), inactives show top-dose activity change, positive = activation, usual class: activators; H1299 p53-A138V BP100-luciferase reporter, luminescence, 24 h; further: % of control where 0% means no effect; nearly all actives have a fitted effect of over 45% in size
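p53-null H1299 cells stably carrying temperature-sensitive p53-A138V and a BP100-luciferase reporter were pinned with compounds (4-point, 1:5 series) and held 24 hrs at 37 deg C. Luminescence was read 10 min after detection reagent.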
NPC1 promoter act: activators of NPC1 promoter; Huh7 NPC1 promoter luciferase reporter, 24 h; Potency, µM (series often up to 9.22 µM), for inactives: at the highest dose activation, usual class: activators; 320,000 compounds, 2.4% hits; AID 485313; further: % of control where 0% means no effect; nearly all actives have a fitted effect of over 60% in size
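Compounds in DMSO were transferred onto Huh7 NPC1-luciferase reporter cells pre-incubated 2 h; after 24 h at 37 °C, Amplite reagent was dispensed and luminescence recorded 10 min later.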
* hit, by the source's call; ? = inconclusive; nt = no result given; [ ] = dose if it differs, or a comment. In the library only some 7.3% were active in any assay of this set; here they are far more common. The call rests on the fitted dose curve; in most records, active means well fitted curve in the direction sought with a large enough effect; inconclusive means small, poorly fitted or top-dose-only effect, or another doubt; inactive means no such curve, though single readings can be large; an effect the other way counts as inactive or inconclusive. Potency means the concentration at half of the fitted maximal effect.

SMILES	ELG1 genotox	SMN2 splice up	FLuc modulator	Rab9 promoter act	p53 reactivation	NPC1 promoter act
COC(=O)c1cccc(NC(=O)c2onc3c2CCCC3)c1	0.82µM*	0.79µM*	0.85µM*	0.32µM*	?	0.4µM*
CCCCNc1c(-c2ccc(SC(C)CC)c(OC)c2)nc2ccc(Cl)cn12 (configuration not stated)	-1%	nt	nt	nt	10%	nt
COc1ccc(C2CC(c3ccc(C)o3)=NN2C(C)=O)cc1 (configuration not stated)	?	13µM*	?	?	?	?
Cc1cc(SC(C)C(=O)Nc2ncc(Cl)cc2Cl)nc2ccccc12 (configuration not stated)	-5%	3.5µM*	-11%	0%	7%	-2%
COc1cc(C2N(C)C(=O)c3ccccc3N2C)ccc1O (configuration not stated)	-1%	nt	3%	0%	nt	-4%
O=C(O)Cn1c(=O)cnc2ccccc21	0%	-7%	0%	-5%	-2%	-6%
Cc1cccc(C(=O)N[C@H](C(=O)Nc2nc3ccccc3[nH]2)C(C)C)c1	?	-28%	-1%	-19%	6%	-17%
Cn1cc(/C=N/NC(=O)c2cccc([N+](=O)[O-])c2)c2ccccc21	?	2%	-2%	-10%	1%	7%
COc1ccc(CCNC(=O)CCCn2c(=O)c3ccccc3n(CC(=O)Nc3cccc(C)c3)c2=O)cc1OC	nt	3%	-1%	nt	nt	nt
CCCCn1c(N)c(N(Cc2ccccc2OC)C(=O)c2ccc(N3CCCC3=O)cc2)c(=O)[nH]c1=O	-1%	nt	5%	-4%	3%	-6%
CC(CCc1ccccc1)NC(=O)CN1CCSc2ccccc21 (configuration not stated)	-7%	nt	-13%	17%	2%	3%
Cc1cccc(NC(=O)c2ccccn2)c1C	16%	0%	?	3.5µM*	35%	?
Brc1ccc(CN2CCc3nc(Nc4ccccc4)ncc3C2)s1	nt	nt	-17%	nt	nt	nt
Cc1cc(C)cc(-n2c(SCC(=O)N3CCc4ccccc43)nc3c([nH]c4ccccc43)c2=O)c1	nt	nt	-2%	nt	nt	nt
COc1ccc(S(=O)(=O)N2CCCCC2)cc1NC(=O)CSc1ncnc2ccccc12	-6%	-45%	8.5µM*	-47%	11%	-10%
CC1CCN(C(=O)Nc2ccc3nsnc3c2)CC1	?	13%	13µM*	4.5µM*	11%	?
CCOc1ccc(-c2ccc(SCC(=O)Nc3nnc(CC)s3)nn2)cc1	?	11µM*	0.6µM*	?	21%	?
Cc1nn(-c2ccccc2)c(C)c1/C=N/NC(=O)c1cc(C23CC4CC(CC(C4)C2)C3)[nH]n1	-13%	?	?	-3%	-8%	-2%
O=C(OCCN1CCOCC1)c1ccc2c(c1)OCCO2	nt	?	24µM*	nt	nt	nt
c1ccc(Cn2c(-c3ccccc3)nc3nc4ccccc4nc32)cc1	-6%	-23%	-12%	-2%	0%	0%
CCOC(=O)C(C)N1C(=O)S/C(=C/c2cc(C)n(-c3ccncc3)c2C)C1=O (configuration not stated)	-5%	-20%	?	21%	-2%	0%
CC/C(=N/Nc1ccccc1)c1cnnc(-c2ccccc2)n1	?	9%	0%	-8%	-13%	-8%
Cc1ccc(NC(=O)CCNS(=O)(=O)c2ccc3c(c2)CCC(=O)N3)cc1	0%	nt	-1%	-2%	-2%	3%
O=C(Nc1cccc(-c2ccc(N3CCOCC3)nn2)c1)c1ccccc1	?	nt	2.7µM*	?	7%	2.8µM*
COc1cccc2cc(C(=O)OCC(=O)NCc3ccc4c(c3)OCO4)c(=O)oc12	?	nt	11µM*	2%	13%	-2%
SMILES	ELG1 genotox	SMN2 splice up	FLuc modulator	Rab9 promoter act	p53 reactivation	NPC1 promoter act
O=C(NNC1=NS(=O)(=O)c2ccccc21)c1ccc([N+](=O)[O-])cc1	15%	nt	1.5µM*	28%	-5%	?
COc1cccc(NC(=O)CSc2nccn2Cc2ccc3c(c2)OCO3)c1	nt	nt	-11%	nt	nt	nt
CCC(=O)Nc1ccc(Cl)c(NC(=O)c2cccc(OC)c2)c1	-2%	-18%	2%	-6%	-4%	-2%
CCCCCCOC(=O)c1ccc(N)cc1	?	nt	11µM*	?	?	?
Cc1cccc(C(=O)Nc2nc3ccc(S(C)(=O)=O)cc3s2)c1	?	nt	2.1µM*	?	?	2.2µM*
NC(=O)c1c(NC(=O)c2ccccc2)sc2c1CCc1ccccc1-2	6.5µM*	?	2.1µM*	3.5µM*	?	4.5µM*
C=CCOC(=O)NC(CC(=Nc1ccc(OC)cc1)C(=O)OC)c1ccccc1 (configuration not stated)	nt	3%	nt	nt	nt	nt
COc1cc(/C=N/N2C(=O)c3ccccc3C2=O)ccc1O	0%	15%	12µM*	-2%	22%	-1%
N#C/C(=C\c1cccs1)C(=O)Nc1ccccn1	?	nt	3.4µM*	1.6µM*	10%	2.2µM*
Cc1ccc2c(CNCCc3ccco3)c(C(=O)O)n(Cc3ccc(F)cc3)c2c1	nt	nt	1%	nt	nt	nt
COc1cc(/C=C/c2ccc(O)cc2)cc(OC)c1	nt	nt	13µM*	3.2µM*	nt	?
Cc1cccn2c(=O)cc(COc3ccc(NC(=O)COc4ccc(F)cc4)cc3)nc12	nt	nt	3%	nt	nt	nt
O=C(CSc1ccc(-c2ccc(-n3cccn3)cc2)nn1)Nc1ccccc1F	?	nt	0.6µM*	2%	16%	13%
COc1cc2ccccc2cc1C(=O)Nc1ccc(Cl)cn1	?	nt	?	1.4µM*	?	2µM*
Cc1ccc(-c2nnc(-c3ccccc3Br)o2)cc1	?	nt	0.76µM*	4µM*	nt	4µM*
Cc1ccc(-n2[nH]c3c4c(ccc3c2=O)C(=O)c2ccccc2C4=O)cc1	4%	-1%	1%	-8%	4%	-1%
CCS(=O)(=O)c1ccc(-c2csc(-c3ccc(Cl)cc3)n2)c(Cl)c1Cl	18µM*	-6%	?	2%	4%	0%
O=C(/C=C/c1ccc(Br)cc1)NC1CCCCCC1	?	6%	?	16%	10%	3%
CC(On1c(-c2ccccc2)nc2ccc(Cl)cc21)C(=O)O (configuration not stated)	6%	8%	?	9%	-9%	-3%
COc1ccc(OCC(=O)OCC(=O)NCC2CCCCC2)cc1	2%	nt	nt	-1%	-14%	-1%
CC(C)(C)c1ccc(/C=N/OCC(=O)NCc2ccccc2)cc1	-1%	-14%	17µM*	-9%	16%	0%
